TDP1 cell noCPT: qHTS for Inhibitors of human tyrosyl-DNA phosphodiesterase 1 (TDP1): qHTS in cells in absence of CPT. DT40 Tdp1-/- hTDP1 cells, no CPT, ATP luminescence, 48 h. Potency, µM (doses to about 46.2 µM), for the others: at the highest dose activity change, negative = growth inhibition, actives largely listed as inhibitors. hit rate 15% among 420,000. AID 686978, 2013; note: potency is the fitted concentration of half-maximal effect; nearly all actives have a fitted effect of over 55% in size
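Chicken DT40 Tdp1-/- cells complemented with human TDP1, screened without camptothecin (DMSO vehicle only), 400 cells/well. Compounds pin-transferred, cells incubated at 37 °C for at least 48 hr. Growth read as ATP-dependent luminescence (CellTiter-Glo, 30 min at RT).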
IL-1B inflam inh: inflammasome signaling inhibition, IL-1 beta readout. hit rate 4.7% among 360,000. activity change, % at 57.5 µM. THP-1 LPS/ATP IL-1B secretion, AlphaLISA, 16 h; active compounds read low; in the data active = activity change below about -50%; inconclusive = mostly about -30% to -49%
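THP-1 cells pretreated 1 hr with compounds (up to 57.5 uM final), then stimulated with LPS (250 ng/mL final) plus ATP (1.25 mM final); secreted IL-1B measured by AlphaLISA after 16 hr, decreased signal indicating inhibition.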
HT1080 IDH1KD tx: HT-1080 IDH1 knockdown cell toxicity (counter line); hit rate 2% among 360,000; Potency, µM (top dose mostly 46.1 µM), without a hit: at the top dose activity, negative = toxicity, usual class: cytotoxic; HT-1080 IDH1 knockdown viability, ATP luminescence, 48 h; AID 686971;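 note: potency is the fitted concentration of half-maximal effect; 0% = DMSO wells and -100% = cell-free medium wells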
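Viability of IDH1-knockdown HT-1080 fibrosarcoma cells was assessed by CellTiter-Glo after 48 h at 37 °C with titrated compound; concentration-effect curves were classified by fit quality and response size.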
HT1080NT lethal: kills 2HG-producing HT-1080-NT fibrosarcoma cells; HT-1080-NT fibrosarcoma viability, CellTiter-Glo ATP luminescence, 48 h; Potency, µM (series often up to 46.1 µM), for the others: at the top dose activity, negative = less viability, actives largely listed as cytotoxic; hit rate 1.6% among 360,000; AID 686970;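 note: NT is the 2HG producing partner of a matched IDH1 knockdown line; potency is the fitted concentration of half-maximal effect; 0% = DMSO-treated cells and -100% = media-only wells without cells; nearly all actives have a fitted effect of over 55% in size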
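Read-out is CellTiter-Glo luminescence after 10 minutes at room temperature, following 48 hours' compound treatment of HT-1080-NT cells (750 cells/well, RPMI, 5% FBS, 37 degrees C).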
DT40 TDP1 CPT: DT40-hTDP1 cell growth loss with CPT; chicken DT40 Tdp1-/-;hTDP1 cells + 20 nM CPT, ATP luminescence, 48 h; Potency, µM (series often up to 46.2 µM), without a hit: at the highest dose activity change, negative = growth inhibition, actives largely listed as inhibitors; hit rate 12% among 420,000; note: potency is the fitted concentration of half-maximal effect; nearly all actives have a fitted effect of over 55% in size
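Cell growth measured by CellTiter-Glo luminescence after a minimum 48 h, 37 C compound exposure with 20 nM CPT in Tdp1-knockout DT40 cells stably expressing hTDP1, seeded 400/well; qHTS titration format.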
12-LOX inh: inhibitors of human 12S-lipoxygenase ALOX12; Potency, µM (highest dose often 108 µM), for the others: top-dose activity change, negative = inhibition, usual class: inhibitors; P18054; hit rate 1.1% among 580,000; purified 12hLO, xylenol orange hydroperoxide absorbance; note: potency is the fitted concentration of half-maximal effect
Target sequence (P18054 whole entry, looked up): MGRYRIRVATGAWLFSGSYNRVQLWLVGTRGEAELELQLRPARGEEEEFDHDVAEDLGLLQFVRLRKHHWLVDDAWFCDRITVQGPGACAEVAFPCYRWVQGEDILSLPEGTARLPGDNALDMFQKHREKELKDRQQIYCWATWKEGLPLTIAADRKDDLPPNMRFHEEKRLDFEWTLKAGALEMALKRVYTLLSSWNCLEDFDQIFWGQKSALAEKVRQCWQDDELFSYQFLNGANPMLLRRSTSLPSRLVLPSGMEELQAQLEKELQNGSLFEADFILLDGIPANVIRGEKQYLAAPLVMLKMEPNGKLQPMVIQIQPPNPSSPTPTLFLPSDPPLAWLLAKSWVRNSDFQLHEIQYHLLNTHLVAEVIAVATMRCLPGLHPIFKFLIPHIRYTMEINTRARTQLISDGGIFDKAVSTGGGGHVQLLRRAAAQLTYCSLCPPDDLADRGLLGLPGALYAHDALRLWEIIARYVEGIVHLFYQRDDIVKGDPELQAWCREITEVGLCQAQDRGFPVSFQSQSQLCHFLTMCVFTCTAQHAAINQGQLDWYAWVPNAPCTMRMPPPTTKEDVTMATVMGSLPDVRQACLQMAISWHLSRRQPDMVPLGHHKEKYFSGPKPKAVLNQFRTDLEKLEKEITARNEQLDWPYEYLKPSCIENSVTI
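Hydroperoxide product was detected by ferrous iron/xylenol orange as the 573 to 405 nm absorbance ratio. Arachidonic acid at 40 uM (final) was turned over for 30 min at room temperature by 150 nM human 12hLO, pH 7.0 Hepes buffer, after 15 min compound preincubation.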
Numbers without * were called inactive; ? = inconclusive; . = not tested or not shown; [ ] = another dose, or the depositor's remark. Many of the other results were omitted from the sample, so hits are more common in it than they were. Unless noted, calls come from the whole dose curve; as a rule, active = well fitted curve in the direction sought with a large enough effect; inconclusive = small, poorly fitted or top-dose-only effect, or another doubt; inactive = no such curve, though single readings can be large; an effect the other way counts as inactive or inconclusive. Unless noted, % is set by controls: 0 for no effect and ±100 for the full control effect.

SMILES | TDP1 cell noCPT | IL-1B inflam inh | HT1080 IDH1KD tx | HT1080NT lethal | DT40 TDP1 CPT | 12-LOX inh
N#CCn1cc(/C=N/NC(=O)c2cc3c(ccc4ccccc43)o2)c2ccccc21 | 12µM* | -4 | 9.2µM* | ? | 21µM* | 0%
CC(C)c1nnc(NC(=O)NCC(O)c2ccc(F)cc2)s1 (stereo unspecified) | . | . | . | . | . | 15%
Cc1ccc(C(=O)N(Cc2cccs2)C2CC2)o1 | . | . | . | . | . | -27%
O=S1(=O)C[C@H](N2CCN(Cc3ccc4c(c3)OCO4)CC2)[C@@H](S(=O)(=O)c2cccs2)C1 | . | . | . | . | . | 1%
Cc1onc(-c2ccccc2)c1-c1nnc(CN2CCN(CC(=O)N3CCOCC3)CC2)o1 | . | . | . | . | . | 7%
CSc1nc2sc3c(c2c(=O)n1-c1ccccc1)CCC(C(C)(C)C)C3 (stereo unspecified) | 0.92µM* | . | . | . | ? | -18%
Cc1c(Cl)cccc1NS(=O)(=O)c1ccc2c(c1)C1C=CCC1C(c1ccc(C(=O)O)cc1)N2 (stereo unspecified) | 0% | -21 | -16% | -2% | -6% | .
COC(=O)c1ccc2nc(-c3ccc(OC)c(OC)c3)c(CC3CCCCC3)n2c1 | 18µM* | 28 | -9% | -15% | ? | ?
Oc1ccccc1-c1nc2c3ccccc3c3ccccc3c2[nH]1 | 18µM* | 29 | ? | ? | 21µM* | -5%
CCOc1ccc(S(=O)(=O)Nc2ccc(O)c(Sc3ncn[nH]3)c2)cc1 | ? | 6 | 0% | 1% | ? | -6%
CCN(CC)S(=O)(=O)c1cccc(C(=O)N[C@H](C(=O)NCc2ccccc2F)C(C)C)c1 | ? | 29 | 2% | 14% | ? | 3%
COc1ccc(-c2cnc3c(NC(C)=O)cc(-c4cccc(C(=O)N(C)C)c4)cn23)cc1OC | 13µM* | -18 | -1% | -21% | 21µM* | -8%
Cc1cccc(C(=O)NCC(O)(c2ccccc2)C(F)(F)F)c1 (stereo unspecified) | . | . | . | . | . | -2%
O=S(=O)(Nc1ncnc2sc3c(c12)CCC3)c1ccc(Cl)s1 | 13µM* | 41 | -25% | -1% | ? | ?
CCOc1ccc(-n2cc(-c3ccccc3)c3c(NC(C)C)ncnc32)cc1 | . | . | . | . | . | 10%
C=CCN1CCN(C(=O)CCC[C@H]2NC[C@@H]3C[C@H]2CN(Cc2ccccc2)C3)CC1 | . | . | . | . | . | 5.6µM*
COc1ccc(N2C(=O)c3ccc(C(=O)OC(C)C)cc3C2=O)cc1 | 5.8µM* | 4 | 0% | -23% | 6.5µM* | -8%
Cc1cc(C(=O)N=Nc2c(O)n(C(C)C)c3ccccc23)n[nH]1 | 18µM* | -7 | 1% | 2% | ? | -2%
COc1ccc(-n2ncc(C(=O)Nc3ccc4c(c3)OCCO4)c2C2CCN(C(=O)OC(C)(C)C)CC2)cc1 | 16µM* | . | . | . | 21µM* | -10%
COc1cc2c(cc1OC)CN(c1ccc([N+](=O)[O-])cc1C#N)CC2 | 13µM* | ? | -2% | -16% | 21µM* | -9%
Cc1ccc(NC(=O)C2CCCN2S(=O)(=O)c2cccc3nsnc23)cc1F (stereo unspecified) | . | . | . | . | . | -25%
Cc1ccc(-c2csc3nc(SCC(=O)N(C)C)n(Cc4ccccc4)c(=O)c23)cc1 | 13µM* | -22 | -29% | -22% | 12µM* | 1%
Cc1ccc(-c2csc(-c3ccc(O)cc3)n2)c(C)c1 | . | . | . | . | . | 58%
O=C(OCC1CC1)c1ccc(-c2ccccc2)cc1 | . | . | . | . | . | -1%
COc1cccc(CNC(=O)C2CCN(S(=O)(=O)c3ccc4c(c3)C(C)(C)C(=O)N4C)CC2)c1 | . | . | . | . | . | 11%
SMILES | TDP1 cell noCPT | IL-1B inflam inh | HT1080 IDH1KD tx | HT1080NT lethal | DT40 TDP1 CPT | 12-LOX inh
Cn1cccc1C(=O)N1CCC2(CC1)C(=O)NCN2Cc1ccc(Cl)cc1 | . | . | . | . | . | 26%
Cc1cc(C)c(C(=O)/C=C/c2ccc(C(C)C)cc2)c(=O)[nH]1 | 16µM* | -117* | 16µM* | -21% | 23µM* | -17%
CCCCCCCCCC=O | . | . | . | . | . | 17%[176 µM]
CC(C)Cn1c(Cn2cccn2)nc2cc(NC(=O)COc3ccc(Cl)cc3)ccc21 | . | . | . | . | . | -25%
COc1cc(OC)nc(Oc2ccccc2C(=O)Oc2ccc(C)cc2)n1 | -10% | -12 | 0% | 15% | -12% | 9%[57.4 µM]
Cc1cc(C)cc(NC(=O)N2CCN(c3cc(-c4noc(C)n4)ccc3C)CC2)c1 | ? | . | . | . | ? | -3%
Cc1cccc(C)c1NC(=O)Cn1nnc(-c2ccc(CN3CCC(C)CC3)cc2)n1 | -23% | -8 | 12% | 5% | -1% | 17%
COc1ccccc1Nc1ncnc2scc(-c3ccc(F)cc3)c12 | ? | . | . | . | ? | -51%
CN1CCCCCCN(S(=O)(=O)c2ccc3c(c2)CCC3)[C@H]2CCC[C@H]2C1=O | . | . | . | . | . | 17%
O=S(=O)(NCCc1csc2nc(-c3ccc(F)cc3)nn12)c1ccc2c(c1)OCCO2 | 23µM* | . | . | . | 16µM* | -30%
CN(C)CCN(C(=O)c1ccc(S(=O)(=O)N(C)C)cc1)c1nc2cc3c(cc2s1)OCCO3 | -26% | 8 | 7% | 3% | 0% | -16%
O=C(Nc1ccc(NC(=O)c2ccc(Cl)cc2Cl)cc1)c1ccc2c(c1)OCO2 | -11% | 2 | 25% | 18% | -16% | ?
COc1ccc(CN2C(=O)c3ccccc3C(/C=N\OCc3ccc(F)cc3)C2=O)cc1 (stereo unspecified) | 8.2µM* | 0 | ? | -25% | ? | -17%
CCCCc1ccc(NC(=O)CN2C(=O)C3CCCCC3C2=O)cc1 (stereo unspecified) | ? | -76* | -2% | -7% | ? | -1%
Cc1nn(-c2nc3ccccc3[nH]2)c(=O)c2ccccc12 | 2.1µM* | -16 | 1.5µM* | 1.5µM* | 1.8µM* | 21%
O=S(=O)(NCCCn1ccc2ccccc21)c1ccc(F)c(F)c1 | . | . | . | . | . | 58%
COc1ccccc1-c1c(C)nn2c(N3CCN(c4ccccc4OC)CC3)cc(C)nc12 | ? | -1 | 14% | 0% | ? | 15%[57.4 µM]

Screening data as filed in PubChem BioAssay.
